Source: PubChem BioAssay AID1814 (Broad Institute, 2009)
Screen size: about 300,000 compounds; about 22,000 (7.3%) were called active. Roughly 2% stayed inconclusive and do not appear here. Cut-off read from the data, not from the text of the source: active = activity score below about -60%; inconclusive = mostly about -28% to -61%; inactive = positive scores. The full list was thinned out, with actives kept by preference.

Assay: Activators via SNCA 5'UTR binding, MLPCN (AID 1814)
Conditions: alpha-synuclein 5'UTR reporter, activators screen; stronger effect = lower value; tested at 7.5 µM

| SMILES | activity score |
| --- | --- |
| CCCNC(=O)c1c(Cl)cnn1-c1ccc(C)cc1 | -137% (active) |
| CCc1c(C)nc2cc(-c3cccs3)[nH]n2c1=O | -81% (active) |
| CC(=O)Oc1ccccc1C(=O)Nc1ncc([N+](=O)[O-])s1 | -68.7% (active) |
| O=c1c2cc(-c3ccccc3)sc2nc2n1N=C(c1cccs1)CS2 | -105% (active) |
| O=C(CSCc1ccccc1)N1CCc2ccccc21 | -92.8% (active) |
| CCOc1ccc2nc(N(CCCN(C)C)C(=O)c3ccc(C(=O)c4ccccc4)cc3)sc2c1 | 90.2% (inactive) |
| O=C(/C=C/Sc1ncn[nH]1)c1ccc(Cl)cc1 | -73.9% (active) |
| CCOC(OCC)c1ccc(/C=C\c2nccc(N)n2)cc1 | -117% (active) |
| S=c1nc(C23CC4CC(CC(C4)C2)C3)nc2sccn12 | -162% (active) |
| Cc1c(NC(=O)c2coc(=O)c(Br)c2)c(=O)n(-c2ccccc2)n1C | -75.7% (active) |
| CCCCCOc1ccc(CSC2=NCCN2)cc1[N+](=O)[O-] | -150% (active) |
| Cn1c(SCc2c(F)cccc2Cl)nnc1-c1cnccn1 | -126% (active) |
| COc1ccc(-c2csc(Cc3nc(O)cs3)n2)cc1 | -207% (active) |
| CNc1nc2c(C)cccn2c(=O)c1C=Nc1ccc(OC)cc1 | -108% (active) |
| O=C(CN1CCCCCC1)Nc1c(Cl)cc(Cl)cc1Cl | -86.3% (active) |
| COc1ccc(/C=N/Nc2nc3ccccc3c(=O)[nH]2)cc1 | -125% (active) |
| O=C(c1cnn(-c2ccc(Cl)cc2)c1)c1ccccc1O | -238% (active) |
| Cc1cc(C)c2nc(NC(=O)C3CCCO3)sc2c1 (stereo not given) | -107% (active) |
| Fc1ccc(/C=N/Nc2nc(-c3cccnc3)nc3ccccc23)cc1 | -70.9% (active) |
| Cc1ccc(-c2csc(NC(=O)Cc3cccs3)n2)cc1C | -200% (active) |
| O=C(c1cc(-c2ccc(O)cc2)on1)N1CCCc2ccccc21 | -95.6% (active) |
| [O-][n+]1onc2c1CCc1[nH]c(-c3ccccc3)nc1-2 | -130% (active) |
| O=[N+]([O-])c1ccc2oc(-c3cccc(O)c3)nc2c1 | -91.7% (active) |
| CCOc1ccc2cc(C#N)c(SCC(=O)OC)nc2c1 | -145% (active) |
| NC(=O)c1sc2nc3c(c(-c4ccccc4)c2c1N)CCC3 | 56.2% (inactive) |
| CCNC(=O)N1CCNC(=O)C1CC(=O)Nc1ccc(C(=O)OCC)cc1 (stereo not given) | -69.7% (active) |
| Cc1ccnc(Nc2nc3ccccc3s2)n1 | -81.3% (active) |
| C/C(=C\C(=O)c1ccccc1)Nc1cccc(O)c1 | -246% (active) |
| Cc1ccsc1C(=O)N/N=C/c1ccc([N+](=O)[O-])cc1 | -154% (active) |
| CCCOc1ccccc1C1CC(=O)Nc2cc3c(cc21)OCO3 (stereo not given) | 111% (inactive) |
